Measurements as given in PubChem BioAssay (NCI).
This is part of a sample that, as a whole, favours compounds with a hit. Of some 83,000 tested, about 20% had one in any assay.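 A percent growth of 40 corresponds to 60% growth inhibition; 0 means no net growth; -100 means all cells died. Active threshold: below 10.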 Values without a mark were called inactive. The source made the active and inactive calls.

Tested on: OVCAR-4 ovarian
Experiment: NCI-60 one-dose screen, 48 h (100 = growth as untreated, 0 = no growth, -100 = all killed)
Conditions: 10 µM unless noted

SMILES | growth [%]
O=[N+]([O-])c1c(O)c(Cl)cc(Cl)c1Cl | 109
CN1CCOCCN(C)Cc2ccc3ccc(cc3c2)CN(C)CCOCCN(C)Cc2ccc3ccc(cc3c2)C1 | 78.4
O=C1/C(=C/c2c[nH]c(=O)[nH]c2=O)SC(=S)N1Cc1ccccc1 | 105
O=Nc1ccc(NC(=O)Nc2ccc([N+](=O)[O-])cc2)cc1 | 87.1
N#Cc1nn(-c2cc(=O)[nH]c3ccc(Br)cc23)c(N)c1C#N | 81.6
C[C@H](c1nc2ccc(C#N)cc2[nH]1)[C@H]1CC[C@H]2[C@@H]3CCC4=CC(=O)CC[C@]4(C)[C@H]3CC[C@]12C | 46
CCOC(=O)C1=C(c2ccccc2)N=C2N(c3ccccc3)N=C(C(C)=O)N2C1c1ccc(F)cc1 (configuration not stated) | 97.9

Tested on: SK-OV-3 ovarian
Experiment: as above
Conditions: 10 µM unless noted

SMILES | growth
COc1cc(O)c2c(=O)c3c(CC=C(C)C)cc(OC)c(O)c3oc2c1 | 17%
Cc1nc2sc(C(=O)Nc3cccc4ccccc34)c(N)c2cc1C(=O)c1ccccc1 | 39.7%
Cc1cc(C(=O)CCCC(=O)c2cc(C)c(O)c(C)c2)cc(C)c1O | 98%
FC(F)(F)c1[nH]ncc1-c1nc2ccc3[nH]ncc3c2c2c1CCCC2 | -3.29% (active)
Nc1ncnc2c1N=C(c1ccc(F)cc1)CC(c1cccc(Nc3ccnc4cc(Cl)ccc34)c1)N2 (configuration not stated) | 98.9%
COC(=O)c1c2c(c(C)[n+]([O-])c1C)C(=O)C(NCc1ccccc1)=CC2=O | 88.8%
COc1cc(C=Nc2oc(-c3ccccc3)c(-c3ccccc3)c2C#N)cc(CN2CCCC2)c1O | 111%
NCCCNc1nc2ccccc2c2c(=O)c3cc(Cl)ccc3sc12 | 77.6%
O=C(/C=C/c1cccc(Oc2ccccc2)c1)c1ccc(Nc2nc(Nc3ccc(F)cc3)nc(Nc3ccc(Cl)cc3)n2)cc1 | 120%
CCCCO[C@@H]1C=C2[C@H]3CC(C)(C)C(=O)C[C@]3(C(=O)O[C@@H]3O[C@H](CO[C@@H]4O[C@H](CO)[C@@H](OC5OC(C)C(O)C(O)C5O)[C@H](O)[C@H]4O)[C@@H](O)[C@H](O)[C@H]3O)CC[C@@]2(C)[C@]2(C)CC[C@H]3C(C)(C)C(=O)CC[C@]3(C)[C@@H]12 (some centres not stated) | 91.8%
COc1ccc2cc(-c3nc4ccc(C)cn4c3NCc3ccco3)c(=O)[nH]c2c1 | 78.1%
c1csc(-c2cn3nc(-c4c[nH]c5ccccc45)sc3n2)c1 | 26.4%
O=C1C=CC2(O)OC/C(=C\c3ccccc3)C(O)=C2C1=O (configuration not stated) | 86.6%
C=C1CC[C@@H]2C(C)(C)[C@H](O)CC[C@@]2(C)[C@@H]1COc1ccc2ccc(=O)oc2c1 | 104%
COC(=O)c1c(C)nc(C)c2c1C(=O)C=C(NCc1ccccc1)C2=O | 91.4%
COC(=O)c1ccc2cc(OC)c(OC)cc2c1 | 118%
O=C(c1cccc(N2CCOCC2)n1)c1c[nH]c2ccccc12 | 164%
C=C[C@@]1(C)CC(=O)[C@@H](C(C)(C)c2cn(C)c3ccc(Br)cc23)C[C@@H]1O[Si](C)(C)C(C)(C)C | 115%
COCCOC(C)C(/C=N/NC(N)=S)=N/NC(N)=S (configuration not stated) | 93.3%
Cc1cc(N2CCN(CC(=O)Nc3ccc4c(ccn4Cc4ccccc4)c3)CC2)nc(N2CCOCC2)n1 | 81.9%

SMILES | growth
COc1ccc(C2CC(c3ccccc3)=NN2C(=O)c2cc(OC)c(OC)c(OC)c2)cc1O (configuration not stated) | 54.9%
Cc1ccc(O)c(NC(=O)c2cccc(Nc3ccnc(C(F)(F)F)c3)c2)c1 | 72.9%
Cc1ncc(C(=O)Nc2ccc(CN3CCN(C)CC3)c(C(F)(F)F)c2)cc1C#Cc1cnc(N)c2ccc(C#N)cc12 | -14.6% (active)
Cc1nn(C)c2ncnc(N/N=C/c3cccc(O)c3O)c12 | 9.76% (active)
O=C(O)CC(C(=O)O)/C(=C\c1ccccc1)c1ccccc1 (configuration not stated) | 97.4%
Fc1ccc2[nH]cc(-c3nc(-c4c[nH]c5c(Cl)nccc45)cs3)c2c1 | 47.5%
CCCN(CCSSCCNc1nc(N(C)O)nc(N(C)O)n1)c1nc(N(C)O)nc(N(C)O)n1 | 57.1%
CCOC(=O)c1cn2ncnc(Oc3ccc(NC(=O)NC4CC4)c(Cl)c3)c2c1C | 111%
COC1C(O)CC(OC2CC(OC3CC(O[C@@H]4C(=O)c5c(cc6cc(OC7CC(OC8CC(O)C(O)C(C)O8)C(O)C(C)O7)c(C)c(O)c6c5O)CC4[C@H](OC)[C@@H](O)C(C)=O)OC(C)C3O)OC(C)C2O)OC1C (some centres not stated) | 22.2%
COC12C=C/C(=C(/C(=O)OCc3csc(SC)n3)C(=O)CCCCCCCCC3(OC)C=C/C(=C(/C(=O)OCc4cnc(SC)s4)C(=O)CCCCCCCC1)O3)O2 (configuration not stated) | 87.8%
COc1ccc(/C=C2\CN(C(=O)C(Cl)Cl)C/C(=C\c3ccc(OC)c(OC)c3)C2=O)cc1OC | 48.3%
Cc1c2cnccc2c(C)c2c1c1cc(CO)ccc1n2C | -43.1% (active)
COc1ccc(C=Nc2c(C(=O)Nc3cccc(Cl)c3C)sc3nc(C)c(C(=O)/C=C/c4ccc(OC)cc4)cc23)cc1 | 40.9%
O=[N+]([O-])c1c(O)c(Cl)cc(Cl)c1Cl | 99.2%
CN1CCOCCN(C)Cc2ccc3ccc(cc3c2)CN(C)CCOCCN(C)Cc2ccc3ccc(cc3c2)C1 | 146%
O=C1/C(=C/c2c[nH]c(=O)[nH]c2=O)SC(=S)N1Cc1ccccc1 | 103%
O=Nc1ccc(NC(=O)Nc2ccc([N+](=O)[O-])cc2)cc1 | 102%
N#Cc1nn(-c2cc(=O)[nH]c3ccc(Br)cc23)c(N)c1C#N | 69.1%
C[C@H](c1nc2ccc(C#N)cc2[nH]1)[C@H]1CC[C@H]2[C@@H]3CCC4=CC(=O)CC[C@]4(C)[C@H]3CC[C@]12C | 80%
CCOC(=O)C1=C(c2ccccc2)N=C2N(c3ccccc3)N=C(C(C)=O)N2C1c1ccc(F)cc1 (configuration not stated) | 107%
